# Tau fluor counter: Counterscreen qHTS for Inhibitors of Tau Fibril Formation, Fluorescence Polarization. tau K18 P301L Alexa594 fluorescence, heparin fibrillization. Potency, µM (top dose mostly 57.7 µM), inactives show at the top dose activity change, negative = decrease. 280,000 compounds, 0.93% hits. AID 1463, 2008; further: nearly all actives have a fitted effect of over 55% in size
#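 Human tau K18 P301L (15 uM unlabeled, 0.24 uM Alexa 594-labeled) in 100 mM sodium acetate pH 7 with 20 uM heparin, 6 hr at 37 C. ThT 30 uM added, 1 hr ambient; Alexa 594 FP and total fluorescence read at 555/632 nm.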
# Tau ThT inhib: qHTS for Inhibitors of Tau Fibril Formation, Thioflavin T Binding. Microtubule-associated protein tau (Homo sapiens), P10636. recombinant tau K18 P301L (four-repeat tau fragment), heparin-induced fibrillization, ThT fluorescence. Potency, µM (titrated, usually from 57.4 µM), for the others: at the highest dose activity, negative = inhibition, actives largely listed as inhibitors. 270,000 compounds, 2.1% hits; further: nearly all actives have a fitted effect of over 55% in size
# Target sequence (P10636 561-689 P618L limits assumed): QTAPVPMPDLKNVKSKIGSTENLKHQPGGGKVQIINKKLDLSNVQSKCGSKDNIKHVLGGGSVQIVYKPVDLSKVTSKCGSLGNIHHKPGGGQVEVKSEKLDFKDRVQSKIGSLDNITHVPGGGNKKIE
#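 Recombinant human tau K18 fragment […] carrying P301L, 15 uM unlabeled plus 0.24 uM Alexa 594-labeled, was fibrillized with 20 uM heparin in 100 mM sodium acetate pH 7 for 6 hr at 37 C; 30 uM ThT fluorescence read after 1 hr.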
# VP16 counter: VP16 counterscreen qHTS for inhibitors of ROR gamma transcriptional activity; Drosophila S2 Gal4-VP16 UAS-luciferase, luminescence, 20 h; AID 2546, 2010; 310,000 compounds, 3.5% hits; Potency, µM (top dose mostly 53.6 µM), for inactives: top-dose activity, negative = inhibition, usual class: inhibitors;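 further: Gal4-VP16 expression switched on by copper sulfate through the metallothionein promoter; nearly all actives have a fitted effect of over 50% in size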
# Tau fibril FP: qHTS for Inhibitors of Tau Fibril Formation, Fluorescence Polarization | Microtubule-associated protein tau (Homo sapiens), P10636 | K18 P301L tau heparin fibrillization, Alexa594 FP, 6 h | Potency, µM (doses to about 57.7 µM), for the others: top-dose activity, negative = inhibition, actives largely listed as inhibitors | 280,000 compounds, 0.39% hits; further: nearly all actives have a fitted effect of over 55% in size
#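 K18 P301L tau (15 uM unlabeled/0.24 uM Alexa 594-labeled, final) + compound + heparin 20 uM final; 100 mM NaOAc pH 7; 6 hr 37 C; ThT 30 uM final added, 1 hr RT; FP ex 555/em 632 nm.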
# RORgamma inh: qHTS for inhibitors of ROR gamma transcriptional activity. Nuclear receptor ROR-gamma (Mus musculus), P51450. Drosophila S2 Gal4-RORgamma UAS-luciferase reporter, 20 h. Potency, µM (doses to about 53.6 µM), for the others: at the top dose activity change, negative = inhibition, hits mostly inhibitors. 310,000 compounds, 5.4% hits; further: nearly all actives have a fitted effect of over 60% in size
# Target sequence (P51450 whole entry, looked up, the tested form may be a part): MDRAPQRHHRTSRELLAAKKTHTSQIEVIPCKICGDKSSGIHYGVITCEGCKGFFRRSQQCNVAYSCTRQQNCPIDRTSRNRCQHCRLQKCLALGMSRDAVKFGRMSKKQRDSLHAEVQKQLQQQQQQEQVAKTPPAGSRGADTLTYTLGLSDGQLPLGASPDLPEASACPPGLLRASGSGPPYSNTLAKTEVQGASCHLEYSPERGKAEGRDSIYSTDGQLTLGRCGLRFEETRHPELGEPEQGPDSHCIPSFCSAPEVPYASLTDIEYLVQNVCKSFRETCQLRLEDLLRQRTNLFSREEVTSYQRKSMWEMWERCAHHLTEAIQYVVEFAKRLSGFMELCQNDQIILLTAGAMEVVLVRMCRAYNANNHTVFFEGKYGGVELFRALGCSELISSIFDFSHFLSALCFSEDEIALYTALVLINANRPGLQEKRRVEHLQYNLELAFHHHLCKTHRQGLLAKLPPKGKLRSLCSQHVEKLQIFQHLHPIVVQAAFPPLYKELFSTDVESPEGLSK
#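 Luciferase reporter read in Schneider cells carrying Gal4-RORγ (mouse) and UAS-Photinus luciferase; cells given compound 1 h before 700 uM copper sulfate induction, then incubated 20 h at ambient temperature.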
# * = called active by the depositor; ? = inconclusive; . = not tested or not shown; ! = not active in a repeat; [ ] = dose if it differs, or a comment. In the library only some 7.3% were active in any assay of this set; here they are far more common. The call rests on the fitted dose curve; in most records, active means well fitted curve in the direction sought with a large enough effect; inconclusive means small, poorly fitted or top-dose-only effect, or another doubt; inactive means no such curve, though single readings can be large; an effect the other way counts as inactive or inconclusive. On the % scale 0 is the no-effect control and ±100 the full control effect; potency means the concentration at half of the fitted maximal effect.
SMILES,Tau fluor counter,Tau ThT inhib,VP16 counter,Tau fibril FP,RORgamma inh
CCOc1ccc(N)c(SSc2cc(OCC)ccc2N)c1,.,.,6.3µM*,.,7.9µM*
O=C(Nc1ncc([N+](=O)[O-])s1)c1ccc2c(c1)OCO2,.,.,2.5µM*,.,1.8µM*
CSC1=NS(=O)(=O)c2c(C)nn(C)c2S1,-20%,16µM*,?,?,?
O=C(Nc1ccccc1C(=O)O)c1ccc(Cl)c(S(=O)(=O)N2CCOCC2)c1,-4%,-8%,-5%,-2%,4%
Cc1ccc(Cl)cc1-n1ncc2c(N3CCN(Cc4ccccc4)CC3)ncnc21,-14%,-12%,.,?,.
C=CCN1C(=O)S/C(=C/c2ccsc2)C1=O,2%,5%,9%,1%,?
COc1ccccc1N=Nc1c(C)[nH]n(-c2ccccc2)c1=O,.,.,4%,.,22%
Cc1ccc(C)c(-n2c3nc(=O)[nH]c(=O)c-3cc3cc([N+](=O)[O-])ccc32)c1,-4%,1%,11µM*,7%,10µM*
CC(=O)Nc1ccc(-c2csc(Nc3cc(C)ccn3)n2)cc1,16µM*[quencher],7.1µM*,-3%[10 µM],8%,?
COc1cccc(-c2ccc3c(N)c(C(=O)NCc4ccc(Cl)cc4)sc3n2)c1,4.5µM*[quencher],?,.,10%,.
COc1ccc(-c2nc(=S)[nH][nH]2)cc1,2%,-8%,?,-2%,10µM*
COc1ccccc1N1C(=O)CC(N(O)c2ccccc2)C1=O (configuration not stated),-11%,?,?,6%,20%
COCCCn1c(C23CC4CC(CC(C4)C2)C3)n[nH]c1=S,.,.,6.3µM*,.,5µM*
CCc1ccc(Nc2nc(-c3cc4cccc(OC)c4oc3=O)c(CC)s2)cc1,?,?,.,11%,.
Cc1ccc(-c2nsc3c(N4CCC(C(N)=O)CC4)ncnc23)cc1,0%,-9%,0.63µM*,-2%,?
COc1cc(OC)c(NC(=O)N2CCc3cc(S(=O)(=O)N4CCC(C)CC4)ccc32)cc1Cl,-7%,1%,.,13%,.
O=C(N/N=C/c1ccc(N2CCCC2)c([N+](=O)[O-])c1)c1cccnc1,-24%,14µM*,3%,5%,?
CCOC(=O)N/N=C/c1cn(Cc2ccc(Cl)cc2)c2ccccc12,-21%,-8%,?,3%,-44%
COc1cc(CNn2cn[nH]c2=S)cc(Br)c1OCc1ccccc1F,-21%,?,-28%,1%,3.2µM*
COc1ccc(/C=N/NC(=O)c2ccccc2O)cc1Cn1cc(Cl)cn1,-29%,-14%,14µM*,-2%,6.3µM*
COc1ccccc1/C=C/C=N/n1c(-c2cc(-c3ccccc3)n[nH]2)n[nH]c1=S,?,?,4%,-3%,?
NC(=O)c1ccc(-c2ncc(-c3ccccc3)o2)cc1,-13%,-23%,11µM*,3%,1.8µM*
COc1ccc(-n2ncc(C(=O)N3CCN(c4cc(C)ccc4C)CC3)c2C2CCN(C(=O)OC(C)(C)C)CC2)cc1,-4%,-7%,.,1%,.
COC(=O)c1c(SCC(=O)Nc2cc(F)ccc2F)[nH]c2ccc(C)cc2c1=O,?,7.1µM*,.,-3%,.
CC(=O)c1c(C)[nH]c(=S)c(C#N)c1-c1ccc(Cl)cc1,-20%,?,?,0%,?
SMILES,Tau fluor counter,Tau ThT inhib,VP16 counter,Tau fibril FP,RORgamma inh
Cc1cccc(N(CC(=O)NCCSCc2cccc(Cl)c2)S(=O)(=O)c2ccccc2)c1C,-22%,-9%,.,-2%,.
CN(C)c1ccc(/C=N/NC(=O)c2ccc(NC(=O)c3ccccc3)cc2)cc1,?,1.6µM*,1%,3%,30%
COc1ccc(CN2C(=O)N(c3ccc(F)cc3)C(=O)C2CC(=O)Nc2cc(OC)cc(OC)c2)cc1 (configuration not stated),-25%,-9%,.,-5%,.
CCc1ccc(Nc2n[n+](-c3ccccc3)c(-c3c(Cl)cccc3Cl)s2)cc1,.,.,?,.,11µM*
Cc1cccn2c(Nc3ccccc3)c(-c3ccccn3)nc12,-21%,-7%,5µM*,10%,3.2µM*
OCCN1CCN(Cc2cc(Br)cc(Br)c2O)CC1,1%,-2%,7%,1%,0%
CCOC(=O)c1c(-c2ccc(C)cc2)csc1NC(=O)c1cc(=O)c2cc(C)c(C)cc2o1,1%,3%,.,5%,.
Cc1cc(C)c2sc(N(Cc3cccnc3)C(=O)CCOc3ccccc3)nc2c1,-17%,-11%,.,-16%,.
CCn1c(COc2ccccc2OC)nc2ccccc21,.,.,?,.,13µM*
COc1cc2[nH]c(C(=O)NN)c(N)c2cc1OC,22µM*[quencher],16µM*,-3%,?,-9%
COCCNc1nc2c(c(=O)[nH]c(=O)n2C)n1CCCc1ccccc1,.,.,-12%,.,-11%[1.91 µM]
O=C(/C=C/c1cccs1)NC(=S)NNC(=O)c1ccccc1O,?,14µM*,2%,6%,?
COc1cc(C=C2C(=O)c3ccccc3C2=O)ccc1O,-18%,?,24%,-5%,-28%
CCn1c(-c2cccc(Br)c2)n[nH]c1=S,-3%,-2%,7.1µM*,-6%,10µM*
CCCNc1nc(N)nc(-c2cc(Cl)ccc2OC)n1,-2%,-6%,19%,-4%,14%
COc1ccc(-c2nc(C#N)c(NCCc3ccccc3)o2)cc1OC,16µM*[quencher],?,0%,?,33%
CC1CCN(S(=O)(=O)c2ccc(NC(=O)c3ccccc3F)cc2)CC1,.,.,-23%,.,?
CC(C)(C)c1ccc(C(=O)N/C(N)=N/c2nc3ccccc3o2)cc1,-19%,-6%,0%,-13%,1%
CCCCOc1cccc(C(=O)N(Cc2ccc(N(C)C)cc2)C2CCS(=O)(=O)C2)c1 (configuration not stated),-14%,-10%,.,10%,.
Cc1nn(-c2ccccc2)c(Cl)c1CN(C(=O)CCl)c1cccc2ccccc12,-3%,-17%,?,11%,14µM*
CC(C)(C)c1ccc(C(=O)NN=C2CCCC2)cc1,.,.,6%,.,?

# High-throughput results deposited in PubChem BioAssay by National Center for Advancing Translational Sciences (NCATS).
